The results in this text go back to PubChem BioAssay (NCATS).

Values joined by “and” are separate entries in the source; they are usually repeats but may differ in a detail not shown here. Identical values can stand only once. Records with an inconclusive call do not appear. The source holds several records for some structures; these can differ, active in one and inactive in another. Active and inactive are the calls of the source. Unless noted, calls come from the whole dose curve.

The nature of experiment [1]: Cell Viability - SH-SY5Y (AID 544; active = well fitted curve in the direction sought with a large enough effect; an effect the other way counts as inactive or inconclusive;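 note: cells exposed to compound for 40 hours; 0% = DMSO alone and -100% = 100 µM tamoxifen; nearly all actives have a fitted effect of over 55% in size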). The method in brief:
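Quantitative HTS in SH-SY5Y neuroblastoma cells, 40 hr treatment at 37 °C, ATP content by luciferase luminescence; AC50 from Hill fits.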

In experiment [2] the target is Estrogen receptor (Homo sapiens) (UniProt P03372). Briefly: qHTS assay for small molecule agonists of estrogen receptor alpha signaling (AID 588514).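 Note: 0% = vehicle only and 100% = reference agonist; nearly all actives have a fitted effect of over 70% in size.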 The method in brief: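 Fluorescence from CCF4 cleavage reports ER-alpha-driven beta-lactamase expression in HEK 293 cells treated 18 hrs at 37 C. Data normalized to 17-beta-estradiol (20 nM) and DMSO, fitted to Hill equation.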
Sequence of Estrogen receptor (Homo sapiens) (P03372 whole entry, looked up): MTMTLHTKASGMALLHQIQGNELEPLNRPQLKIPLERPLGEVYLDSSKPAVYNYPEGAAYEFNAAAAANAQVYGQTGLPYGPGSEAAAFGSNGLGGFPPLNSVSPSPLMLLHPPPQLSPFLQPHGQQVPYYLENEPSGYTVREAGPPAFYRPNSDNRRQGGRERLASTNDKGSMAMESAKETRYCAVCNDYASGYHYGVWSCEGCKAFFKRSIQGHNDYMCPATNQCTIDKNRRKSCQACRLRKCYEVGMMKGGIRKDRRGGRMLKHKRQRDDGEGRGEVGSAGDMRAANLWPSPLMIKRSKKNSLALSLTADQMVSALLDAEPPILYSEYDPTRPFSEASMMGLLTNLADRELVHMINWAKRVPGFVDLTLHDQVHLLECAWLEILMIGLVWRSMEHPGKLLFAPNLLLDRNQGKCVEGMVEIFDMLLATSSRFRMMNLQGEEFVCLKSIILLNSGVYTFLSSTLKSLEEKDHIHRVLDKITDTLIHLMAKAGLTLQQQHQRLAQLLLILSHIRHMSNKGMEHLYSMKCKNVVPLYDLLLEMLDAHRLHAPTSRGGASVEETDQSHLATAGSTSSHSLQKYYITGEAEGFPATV
For orientation: Quantitative high-throughput screening tests each substance at several concentrations.

Experiment [3] concerns the target Glucocorticoid receptor (Homo sapiens) (UniProt P04150). Briefly: qHTS assay for small molecule agonists of glucocorticoid receptor signaling (AID 588532; active = well fitted curve in the direction sought with a large enough effect in the signal ratio, with a control signal flat; the % refers to the signal ratio;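 note: 100% = dexamethasone at 0.1 µM and 0% = DMSO only wells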). The conditions noted are these: HeLa MMTV-bla, beta-lactamase ratio, agonist, 18 h; stronger effect = higher value; percent of dexamethasone control, DMSO zero. The procedure, abridged:
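Titration series, up to 92 uM, applied to GRE-bla HeLa cells for 18 h at 37 C. Detection by CCF4 FRET substrate after 2 h at RT.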

Experiment [4] shares this target. Briefly: qHTS assay for small molecule antagonists of glucocorticoid receptor signaling (AID 588533; active = well fitted inhibition curve with a large enough effect in the signal ratio, with a control signal flat, not every such curve was filed as active; the % refers to the signal ratio;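 note: cells stimulated with 2 nM dexamethasone as agonist; % is set by controls: 0 for no effect and ±100 for the full control effect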). The procedure, abridged: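 Antagonist-mode qHTS: compound titrations added to GRE-bla HeLa cells, then dexamethasone 2 nM final; 18 h, 37 C. CCF4 FRET fluorescence normalized to dexamethasone and DMSO; IC50 from Hill fit.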
A short description of experiment [5]: qHTS assay for small molecule antagonists of peroxisome proliferator-activated receptor delta signaling (AID 588535; active = well fitted inhibition curve with a large enough effect in the signal ratio, with a control signal flat, not every such curve was filed as active; the % refers to the signal ratio;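 for max response: cells co-treated with a PPAR-delta agonist as stimulator during compound exposure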). The conditions noted are these: HEK293T PPARd-UAS-bla, beta-lactamase FRET ratio, 18 h; 460 nm channel. The procedure, abridged:
(§1)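 Compounds tested in titration on PPAR-delta-UAS-bla HEK293T cells grown in charcoal/dextran-stripped serum (2%); beta-lactamase activity read via CCF4 emission at 460 and 530 nm.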

For experiment [6], the target named is Peroxisome proliferator-activated receptor delta (Homo sapiens) (UniProt Q03181). Described as above. The method in brief:
as §1

Experiment [7] has as its target Peroxisome proliferator-activated receptor gamma (Homo sapiens) (UniProt P37231). Nature of the experiment: qHTS assay for small molecule antagonists of peroxisome proliferator-activated receptor gamma signaling (AID 588537; active = well fitted inhibition curve with a large enough effect in the signal ratio, with a control signal flat, not every such curve was filed as active; the % refers to the signal ratio;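 note: reporter cells co-stimulated with 50 nM rosiglitazone agonist during compound treatment; % of control where 0% means no effect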). The method in brief: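 HEK293 cells, PPAR-gamma-UAS-bla, 3000/well. Pre-incubation 6-6.5 h, 37 C. Compound titration with rosiglitazone 50 nM final, 16 h. CCF4 dye, 2 h RT, dual-emission fluorescence.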

The target of experiment [8] is Vitamin D3 receptor (Homo sapiens) (UniProt P11473). Nature of the experiment: qHTS assay for small molecule antagonists of vitamin D receptor signaling (AID 588541).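 Note: receptor activated by calcitriol during compound treatment; series mostly up to about 77 µM; % is set by controls: 0 for no effect and ±100 for the full control effect.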 The procedure, abridged: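 VDR-UAS-bla HEK293T cells (2000/well, 2% charcoal-stripped FBS) were treated with titrated compounds plus 1-alpha,25-dihydroxyvitamin D3 (50 nM or 3 nM final) for 16 h at 37 C. CCF4 beta-lactamase fluorescence was read; Hill fits gave IC50.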
Sequence of Vitamin D3 receptor (Homo sapiens) (P11473 whole entry, looked up): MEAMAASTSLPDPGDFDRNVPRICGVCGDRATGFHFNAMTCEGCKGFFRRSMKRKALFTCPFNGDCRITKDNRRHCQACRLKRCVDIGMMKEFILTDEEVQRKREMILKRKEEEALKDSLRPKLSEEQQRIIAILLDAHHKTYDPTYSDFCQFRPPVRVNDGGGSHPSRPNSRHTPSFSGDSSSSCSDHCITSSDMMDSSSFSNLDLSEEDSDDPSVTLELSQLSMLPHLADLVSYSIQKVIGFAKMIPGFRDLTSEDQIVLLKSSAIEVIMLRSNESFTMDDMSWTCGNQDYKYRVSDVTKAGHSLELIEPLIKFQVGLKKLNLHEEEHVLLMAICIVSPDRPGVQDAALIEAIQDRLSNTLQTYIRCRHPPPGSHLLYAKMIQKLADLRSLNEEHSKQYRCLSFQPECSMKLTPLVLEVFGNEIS

The target is the same in experiment [9]. Briefly: qHTS assay for small molecule agonists of vitamin D receptor signaling (AID 588543).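 Note: 0% = DMSO basal and 100% = reference agonist control.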 The procedure, abridged:
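Reporter cells (HEK293T, VDR-UAS-bla) were seeded in medium with 2% charcoal-stripped serum and incubated 5 h, then compounds in concentration series were added for 16 h at 37 °C. Stimulation was scaled between DMSO basal and 50 nM 1α,25-dihydroxyvitamin D3.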

Experiment [10] can be described thus: qHTS assay for small molecule agonists of the antioxidant response element (ARE) signaling pathway (AID 651741; active = well fitted activation curve with a large enough effect in the signal ratio; the % refers to the signal ratio; note: % of control where 0% means no effect). The procedure, abridged: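 Beta-lactamase reporter expression driven by the antioxidant response element in HepG2 cells was detected by fluorescence with LiveBLAzer B/G FRET substrate (2 h, room temperature) following 16 h compound treatment at 37 C.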

In experiment [11] the target is Nuclear receptor ROR-gamma (Homo sapiens) (UniProt P51449). Briefly: qHTS assay for small molecule antagonists of the retinoid-related orphan receptor gamma (ROR-gamma) signaling pathway (AID 651802; active = well fitted curve in the direction sought with a large enough effect; an effect the other way counts as inactive or inconclusive;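 note: CHO cells with doxycycline-induced ROR-gamma expression; luciferase reporter luminescence driven by ROR response element; series mostly up to about 92 µM; % is set by controls: 0 for no effect and ±100 for the full control effect; nearly all actives have a fitted effect of over 60% in size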). The procedure, abridged:
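Doxycycline-induced reporter activity in engineered CHO cells (TET-inducible ROR, RORE-LUC) was measured by luminescence after 16hr compound exposure at 37C.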

Experiment [12] is described as follows: qHTS assay for cell viability of the p53RE-bla HCT-116 cell line (AID 743292; active = well fitted curve in the direction sought with a large enough effect; an effect the other way counts as inactive or inconclusive; note: % is set by controls: 0 for no effect and ±100 for the full control effect; nearly all actives have a fitted effect of over 55% in size). The method in brief: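 Readout: CellTiter-Glo luminescence after 30 min RT. Treatment: compounds in DMSO, 16 h, 37 C. Cells: CellSensor p53RE-bla HCT-116, 4,000/well, preincubated 5 h.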
The nature of experiment [13]: Cellular Toxicity (caspase-3) NIH 3T3 (AID 666; active = well fitted curve in the direction sought with a large enough effect; an effect the other way counts as inactive or inconclusive;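 note: caspase signal read after 16 h compound exposure; 0% = DMSO basal and 100% = 100 µM tamoxifen stimulation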). The procedure, abridged:
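Activity: caspase-3/7 induction, NIH 3T3 cells, 16 hr treatment at 37°C, luminescent Caspase-Glo detection; AC50 via Hill equation.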

Experiment [14] is described as follows: Cell Viability - LYMP1-002 - Assay at 40 hr (AID 994; active = well fitted curve in the direction sought with a large enough effect; an effect the other way counts as inactive or inconclusive;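 note: 0% = DMSO only and full inhibition = 92 µM tetraoctylammonium bromide; nearly all actives have a fitted effect of over 60% in size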). The method in brief:
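Concentration-dependent ATP loss after 40 hr treatment at 37 C defined toxicity; AC50 values were obtained by fitting the standard Hill equation.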

Experiment [15] is described as follows: qHTS assay for small molecule activators of the nuclear factor-kappa B (NF-kB) signaling pathway (AID 651749; active = well fitted activation curve with a large enough effect in the signal ratio; the % refers to the signal ratio; note: series mostly up to about 77 µM; % of control where 0% means no effect). The conditions noted are these: NF-kB-bla ME-180 cells, beta-lactamase FRET ratio, 16 h; stronger effect = higher value. The procedure, abridged: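 Beta-lactamase reporter expression, controlled by NF-kB response elements in ME-180 cells, was quantified fluorometrically via FRET disruption; cells at 2,000/well had been incubated with 23 nL test compound for 16 hr.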

Experiment [16] is described as follows: qHTS assay to identify small molecules that stimulate interleukin-8 (IL-8) secretion (AID 651758; active = well fitted activation curve with a large enough effect in the signal ratio; the % refers to the signal ratio; note: potency is the fitted concentration of half-maximal effect; for activation: 0% is about no effect). The procedure, abridged: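 Quantitative HTS in THP-1 monocytic cells at 2000 cells per well, with 16 hrs compound incubation at 37 C. IL-8 in the medium was then quantified by HTRF immunoassay, read after 1-3 hrs at room temperature.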
Experiment [17] concerns the target Bile acid receptor (Homo sapiens) (UniProt Q96RI1). Briefly: qHTS assay for small molecule antagonists of farnesoid X receptor signaling (AID 588526). Note: % is set by controls: 0 for no effect and ±100 for the full control effect. The method in brief:
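Concentration-response titrations were fitted to the Hill equation for half-maximal inhibition and maximal response, with data normalised to 50 uM chenodeoxycholic acid and DMSO control wells. Cells: FXR-UAS-bla HEK293T, dialyzed FBS.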

The nature of experiment [18]: Cell Viability - LYMP2-021 (AID 974; active = well fitted curve in the direction sought with a large enough effect; an effect the other way counts as inactive or inconclusive;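 note: compound exposure lasts 24 hours at 37 °C; % is set by controls: 0 for no effect and ±100 for the full control effect; nearly all actives have a fitted effect of over 55% in size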). The method in brief:
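In qHTS format, compounds are tested against 2500 lymphoblastoid cells per well for 24 h; viable cell number is inferred from ATP-driven luciferase light, and Hill-equation fitting yields AC50 values.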

Experiment [19] deals with Retinoic acid receptor RXR-alpha (Homo sapiens) (UniProt P19793). Nature of the experiment: qHTS assay for small molecule antagonists of retinoid X receptor alpha signaling (AID 588546; active = well fitted inhibition curve with a large enough effect in the signal ratio, with a control signal flat, not every such curve was filed as active; the % refers to the signal ratio;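 note: cells stimulated with 9-cis-retinoic acid as agonist; % is set by controls: 0 for no effect and ±100 for the full control effect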). The conditions noted are these: HEK293T RXRa-UAS-bla, beta-lactamase ratio, antagonist mode. The procedure, abridged:
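Beta-lactamase reporter inhibition, read as CCF4 fluorescence ratio (ex 405, em 460/530 nm) after 2 h at RT. HEK293T UAS-bla cells, 2500/well, were stimulated with 9-cis-RA at 500 or 100 nM final alongside test compound for 18 h at 37 C.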

Experiment [20] in a line: Cell Viability - LYMP2-015 (AID 971; active = well fitted curve in the direction sought with a large enough effect; an effect the other way counts as inactive or inconclusive;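 note: 0% = DMSO only and full effect = 92 µM tetraoctylammonium bromide; nearly all actives have a fitted effect of over 55% in size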). The procedure, abridged: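 AC50 values reflect Hill-model fits of ATP-based luminescence (CellTiter-Glo) from a human lymphoblastoid line, 2500 cells/well, treated 24 hr at 37 C.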

Sequence of Nuclear receptor ROR-gamma (Homo sapiens) (P51449 whole entry, looked up): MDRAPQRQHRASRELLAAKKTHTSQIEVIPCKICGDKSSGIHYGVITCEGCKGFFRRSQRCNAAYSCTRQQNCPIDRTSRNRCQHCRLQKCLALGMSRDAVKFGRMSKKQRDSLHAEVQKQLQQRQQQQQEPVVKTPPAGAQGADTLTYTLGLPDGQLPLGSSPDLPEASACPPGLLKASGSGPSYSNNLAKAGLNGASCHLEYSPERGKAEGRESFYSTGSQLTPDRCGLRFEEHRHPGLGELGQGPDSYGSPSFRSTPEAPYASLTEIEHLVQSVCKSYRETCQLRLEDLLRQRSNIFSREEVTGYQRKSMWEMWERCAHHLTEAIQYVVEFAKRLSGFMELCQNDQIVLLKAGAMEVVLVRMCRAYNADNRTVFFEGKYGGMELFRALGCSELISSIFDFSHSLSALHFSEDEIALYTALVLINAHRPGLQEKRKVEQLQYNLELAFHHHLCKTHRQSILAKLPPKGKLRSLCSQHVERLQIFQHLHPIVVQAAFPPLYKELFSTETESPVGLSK
Sequence of Bile acid receptor (Homo sapiens) (Q96RI1 whole entry, looked up): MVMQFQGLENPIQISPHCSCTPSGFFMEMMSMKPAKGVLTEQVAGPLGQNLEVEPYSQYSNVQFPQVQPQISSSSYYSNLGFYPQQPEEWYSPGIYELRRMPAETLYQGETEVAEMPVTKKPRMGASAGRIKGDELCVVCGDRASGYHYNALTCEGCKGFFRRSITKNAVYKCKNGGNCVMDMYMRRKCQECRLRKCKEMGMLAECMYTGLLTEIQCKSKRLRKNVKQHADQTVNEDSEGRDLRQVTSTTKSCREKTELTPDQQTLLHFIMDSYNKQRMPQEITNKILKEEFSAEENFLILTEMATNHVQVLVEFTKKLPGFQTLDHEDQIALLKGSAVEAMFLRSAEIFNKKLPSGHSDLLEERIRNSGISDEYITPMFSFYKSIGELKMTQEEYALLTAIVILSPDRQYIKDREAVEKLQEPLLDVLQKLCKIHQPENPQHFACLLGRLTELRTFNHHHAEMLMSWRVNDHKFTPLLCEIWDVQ
Sequence of Retinoic acid receptor RXR-alpha (Homo sapiens) (P19793 whole entry, looked up): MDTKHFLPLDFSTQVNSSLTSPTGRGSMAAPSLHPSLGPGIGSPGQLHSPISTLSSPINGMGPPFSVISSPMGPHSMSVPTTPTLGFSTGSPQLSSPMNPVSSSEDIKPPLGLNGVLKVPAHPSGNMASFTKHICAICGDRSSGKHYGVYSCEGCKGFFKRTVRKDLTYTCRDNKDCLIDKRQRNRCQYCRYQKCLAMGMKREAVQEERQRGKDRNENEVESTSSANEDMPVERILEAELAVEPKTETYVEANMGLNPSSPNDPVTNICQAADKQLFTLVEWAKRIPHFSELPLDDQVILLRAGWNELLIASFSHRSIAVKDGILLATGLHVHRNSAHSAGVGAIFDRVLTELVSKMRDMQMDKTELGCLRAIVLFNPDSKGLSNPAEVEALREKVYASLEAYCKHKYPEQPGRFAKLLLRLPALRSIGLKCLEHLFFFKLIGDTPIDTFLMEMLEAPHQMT
Sequence of Peroxisome proliferator-activated receptor delta (Homo sapiens) (Q03181 whole entry, looked up): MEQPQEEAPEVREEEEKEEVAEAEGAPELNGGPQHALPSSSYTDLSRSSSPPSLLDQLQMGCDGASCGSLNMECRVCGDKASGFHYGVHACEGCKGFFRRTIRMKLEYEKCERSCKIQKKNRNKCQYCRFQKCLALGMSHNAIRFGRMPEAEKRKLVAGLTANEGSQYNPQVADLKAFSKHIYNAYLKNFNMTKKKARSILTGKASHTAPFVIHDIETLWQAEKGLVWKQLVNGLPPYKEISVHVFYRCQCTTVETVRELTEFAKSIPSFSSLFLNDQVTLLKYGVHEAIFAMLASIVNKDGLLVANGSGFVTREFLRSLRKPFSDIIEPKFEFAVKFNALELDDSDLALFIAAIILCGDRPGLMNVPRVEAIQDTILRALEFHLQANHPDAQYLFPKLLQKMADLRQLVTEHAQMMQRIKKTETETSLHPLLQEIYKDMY
Sequence of Glucocorticoid receptor (Homo sapiens) (P04150 whole entry, looked up): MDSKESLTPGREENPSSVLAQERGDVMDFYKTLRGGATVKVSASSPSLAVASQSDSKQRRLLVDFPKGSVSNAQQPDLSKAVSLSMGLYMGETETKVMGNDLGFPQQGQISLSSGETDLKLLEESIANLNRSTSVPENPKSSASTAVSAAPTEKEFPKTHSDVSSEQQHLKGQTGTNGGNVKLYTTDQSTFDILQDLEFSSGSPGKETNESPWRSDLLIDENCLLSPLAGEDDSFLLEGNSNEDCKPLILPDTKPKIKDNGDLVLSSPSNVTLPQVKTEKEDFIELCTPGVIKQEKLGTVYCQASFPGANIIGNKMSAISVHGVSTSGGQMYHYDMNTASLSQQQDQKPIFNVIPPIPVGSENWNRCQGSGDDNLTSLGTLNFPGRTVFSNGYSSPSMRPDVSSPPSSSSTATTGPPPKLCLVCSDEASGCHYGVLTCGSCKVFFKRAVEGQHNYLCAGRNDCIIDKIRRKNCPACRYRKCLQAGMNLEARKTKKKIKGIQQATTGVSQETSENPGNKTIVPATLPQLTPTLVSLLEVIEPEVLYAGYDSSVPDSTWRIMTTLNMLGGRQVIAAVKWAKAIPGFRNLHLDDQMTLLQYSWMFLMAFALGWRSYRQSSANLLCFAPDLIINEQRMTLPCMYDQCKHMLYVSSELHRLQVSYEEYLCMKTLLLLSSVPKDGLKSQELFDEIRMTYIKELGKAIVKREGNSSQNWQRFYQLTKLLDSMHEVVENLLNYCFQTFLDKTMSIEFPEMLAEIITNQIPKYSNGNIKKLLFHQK
Sequence of Peroxisome proliferator-activated receptor gamma (Homo sapiens) (P37231 whole entry, looked up): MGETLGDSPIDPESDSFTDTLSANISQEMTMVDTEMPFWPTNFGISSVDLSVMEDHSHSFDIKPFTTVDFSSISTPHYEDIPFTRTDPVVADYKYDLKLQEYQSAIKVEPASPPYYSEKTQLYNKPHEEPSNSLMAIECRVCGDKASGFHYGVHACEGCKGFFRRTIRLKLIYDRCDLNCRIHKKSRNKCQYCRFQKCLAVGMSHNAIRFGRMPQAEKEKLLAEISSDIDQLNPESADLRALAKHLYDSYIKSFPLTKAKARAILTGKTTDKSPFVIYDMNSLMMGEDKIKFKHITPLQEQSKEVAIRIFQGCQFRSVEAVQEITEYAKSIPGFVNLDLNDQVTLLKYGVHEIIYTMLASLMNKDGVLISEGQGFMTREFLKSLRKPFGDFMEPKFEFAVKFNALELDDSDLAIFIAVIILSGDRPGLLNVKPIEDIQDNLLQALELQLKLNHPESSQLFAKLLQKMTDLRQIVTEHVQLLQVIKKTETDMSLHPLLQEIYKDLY

`CCCCCCCCO`: the Potency result in [1], in experiment [2], in [4], in [6], in experiment [10] and in experiment [11] was “inactive” each time. Moreover, in experiment [12], the Potency result is “inactive”. In addition, in [3], the activation was -2.22% (inactive) and -1.08% (inactive). Further, the max response in experiment [5] is -13.8% and 47.8%. The call in experiment [7], in experiment [8] and in experiment [9] was inactive.
Consider `ClCCCl`, for which the Potency result in experiment [1], in experiment [14], in [2], in experiment [4], in experiment [6] and in experiment [10] was “inactive” each time. The Potency result in [16], in experiment [11] and in experiment [12] was “inactive” in each case. The call in experiment [13], in experiment [7], in experiment [8] and in [9] was inactive. The activation in [3] is -0.189% (inactive) and 0.123% (inactive) and 2.5% (inactive); in experiment [15], -0.0783% (inactive) and -1.06% (inactive) and -1.29% (inactive). Also, the max response in experiment [5] was -25.6% and 21.1%.
For `COC(=O)CCCCC(=O)OC`, the molecule was called inactive in experiment [13], in experiment [17], in [7], in [8] and in experiment [9]. Moreover, the Potency result in experiment [2], in experiment [4], in experiment [6], in experiment [16] and in [11] was “inactive” throughout. Besides, the activation in [3] was 7.61% (inactive) and 12.5% (inactive). Besides, in experiment [5], the max response is 25.3% and -0.778%.
On to `c1ccccc1`, for which the Potency entry in experiment [1], in [2], in experiment [4], in experiment [10], in experiment [16] and in [11] was “inactive” each time. Also, the molecule was classed as inactive in [13], in experiment [17], in experiment [7], in experiment [8] and in experiment [9]. Further, the activation in experiment [3] was -2.25% (inactive) [middle of 4 runs]; in experiment [15], -0.601% (inactive) [middle of 4 runs].
Take `Clc1cc(Cl)c(Cl)cc1Cl`: the Potency result in experiment [1], in [18], in experiment [2], in [4], in experiment [6] and in experiment [10] was “inactive” each time. Besides, the Potency entry in [11] and in experiment [12] was “inactive” each time. In addition, the call in experiment [13] and in experiment [7] was inactive. In addition, the activation was 3.81% (inactive) and -2.02% (inactive) in experiment [3]; 0.515% (inactive) and -2% (inactive) in experiment [15]. Moreover, the max response in [5] is 10.3% and -6.5%; in [19], 6.25% (inactive) and -33.5% (inactive).
`C1OCOCO1`: the Potency result in experiment [1], in experiment [20], in experiment [4], in experiment [6], in experiment [10] and in experiment [11] was “inactive” each time. Further, the Potency result in experiment [12] is “inactive”. Besides, the molecule was called inactive in experiment [17]. Besides, the activation was 3.41% (inactive) in experiment [3] and -1.91% (inactive) in experiment [15]. For the same molecule, in experiment [5], the max response was 2.46%. Also, the Potency in experiment [16] was 66.8 µM (active).
As to `CCC(C)c1ccccc1O` (configuration not stated), the molecule was called inactive in [13], in experiment [7], in [8] and in experiment [9]. Besides, the activation in [3] was -11.6% (inactive) and -11.3% (inactive) and 1.07% (inactive); in [15], 0.327% (inactive) and -0.174% (inactive) and -0.563% (inactive). In addition, the Potency result in [4], in experiment [6], in experiment [11] and in [12] was “inactive” in each case. The max response in experiment [5] was -8.1% and -17.6%; in experiment [19], 0.496% (inactive) and -0.838% (inactive) and 1.78% (inactive).
Regarding `CCCCC(CC)CN` (configuration not stated), the Potency entry in experiment [2], in [4], in experiment [6], in experiment [10], in experiment [11] and in experiment [12] was “inactive” each time. In addition, the activation in [3] is -3.51% (inactive) and -4.52% (inactive); in experiment [15], -0.627% (inactive) and -0.116% (inactive). In addition, the max response in experiment [5] is -11.9% and 2.89%; in experiment [19] it was 27.8% (inactive) and 7.94% (inactive). The molecule was classed as inactive in experiment [7], in [8] and in experiment [9]. In addition, in [16], the Potency is 75 µM (active) and inactive.
In the case of `COC(=O)c1ccc(C)cc1`, the Potency result in experiment [18], in [14], in experiment [4], in [6], in [10] and in [11] was “inactive” throughout. Further, the molecule was called inactive in experiment [17], in [8] and in [9]. Further, the activation in experiment [3] is -15.8% (inactive). Besides, the max response is -3.36% and -19.7% in [5]; 25.4% (inactive) and -1.75% (inactive) in experiment [19].
With `C=CCOC(=O)c1ccccc1C(=O)OCC=C`, the result in experiment [13], in experiment [17] and in experiment [7] was inactive. Also, the Potency entry in experiment [20], in experiment [18], in [14], in experiment [2], in experiment [11] and in experiment [12] was “inactive” throughout. The activation in experiment [15] is -0.29% (inactive) and -0.27% (inactive).
